Reference: PubChem BioAssay AID1159580 (chemical genetic matrix, 2015)
Values joined by “and” are separate entries in the source; they are usually repeats but may differ in a detail not shown here. Equal entries are not always repeated. In all, about 5,500 compounds went through this assay and about 2,000 (36%) were called active. About 18% were inconclusive and are not listed. No stated cut-off is given here; in the data, active means normalized growth mostly below about 0.91 (no sharp cut-off); inconclusive means no clear call, values can overlap the other calls; inactive means mostly above about 0.92. Some of the results follow.

Test: chemical genetic growth profiling, strain panel (AID 1159580);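 further: tested at 20 µM; growth read once vehicle control cultures reached saturation at 30 °C; 1 = growth at the plate median or of vehicle wells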
Conditions: S. cerevisiae deletion strains, growth OD

Measured: normalized growth

CC(=O)O[C@H]1C[C@@H](OC(C)=O)C(C)(C)C2C[C@@H](OC(C)=O)[C@]3(C)C(CC[C@@]4(C)[C@H](c5ccoc5)OC(=O)[C@H]5O[C@]543)[C@]21C (some centres not stated)
inactive: locus YAL021C, strain ccr4, stronger effect = lower value 0.993 | locus YAL026C, strain drs2, stronger effect = lower value 0.984 | locus YAL030W, strain snc1, stronger effect = lower value 0.993 | locus YBL061C, strain skt5, stronger effect = lower value 0.993 | locus YBR009C, strain hhf1, stronger effect = lower value 1.02 | locus YBR021W, strain FUR4, stronger effect = lower value 0.969 | locus YBR023C, strain chs3, stronger effect = lower value 0.996 | locus YBR171W, strain sec66, stronger effect = lower value 0.991 | locus YBR229C, strain ROT2, stronger effect = lower value 0.992 | locus YBR231C, strain swc5, stronger effect = lower value 1.01 | locus YBR279W, strain paf1, stronger effect = lower value 1 | locus YCL011C, strain gbp2, stronger effect = lower value 1 | locus YCL016C, strain dcc1, stronger effect = lower value 0.992 | locus YCL029C, strain bik1, stronger effect = lower value 1.01 | locus YCL061C, strain MRC1, stronger effect = lower value 1 | locus YCL069W, strain vba3, stronger effect = lower value 0.999 | locus YCR088W, strain abp1, stronger effect = lower value 1 | locus YDL005C, strain med2, stronger effect = lower value 0.993 | locus YDL035C, strain GPR1, stronger effect = lower value 1.02 | locus YDL040C, strain nat1, stronger effect = lower value 0.999 | locus YDL074C, strain BRE1, stronger effect = lower value 1.01 | locus YDL101C, strain DUN1, stronger effect = lower value 0.991 | locus YDL134C, strain PPH21, stronger effect = lower value 0.994 | locus YDL185W, strain tfp1, stronger effect = lower value 1 | locus YDL192W, strain arf1, stronger effect = lower value 1.01 | locus YDR001C, strain nth1, stronger effect = lower value 0.976 | locus YDR069C, strain doa4, stronger effect = lower value 0.975 | locus YDR101C, strain arx1, stronger effect = lower value 1.02 | locus YDR137W, strain rgp1, stronger effect = lower value 0.963 | locus YDR159W, strain sac3, stronger effect = lower value 0.96 | locus YDR162C, strain NBP2, stronger effect = lower value 1.02 | locus YDR195W, strain ref2 0.954 | locus YDR297W, strain sur2, stronger effect = lower value 0.998 | locus YDR318W, strain mcm21, stronger effect = lower value 1.01 | locus YDR334W, strain swr1, stronger effect = lower value 0.971 | locus YDR335W, strain msn5, stronger effect = lower value 0.993 | locus YDR388W, stronger effect = lower value 0.999 | locus YDR392W, strain spt3, stronger effect = lower value 0.989 | locus YDR502C, strain sam2, stronger effect = lower value 0.998 | locus YEL003W, strain gim4, stronger effect = lower value 0.988 | locus YEL037C, strain rad23, stronger effect = lower value 0.994 | locus YEL061C, strain CIN8 (second series), stronger effect = lower value 0.991 | locus YEL061C, strain CIN8, stronger effect = lower value 1.02 | locus YER015W, strain faa2, stronger effect = lower value 1 | locus YER016W, strain bim1, stronger effect = lower value 0.993 | locus YER110C, stronger effect = lower value 1 | locus YER111C, strain swi4, stronger effect = lower value 0.988 | locus YER155C, strain BEM2 (second series), stronger effect = lower value 0.996 | locus YER155C, strain BEM2, stronger effect = lower value 1 | locus YER167W, strain BCK2, stronger effect = lower value 0.998 | locus YFR010W, strain ubp6, stronger effect = lower value 0.973 | locus YGL078C, strain dbp3, stronger effect = lower value 0.997 | locus YGL086W, strain mad1, stronger effect = lower value 1.02 | locus YGL167C, strain pmr1, stronger effect = lower value 0.987 | locus YGL173C, strain kem1, stronger effect = lower value 0.999 | locus YGL227W, strain vid30, stronger effect = lower value 1.01 | locus YGL240W, strain doc1, stronger effect = lower value 0.999 | locus YGL248W, strain PDE1, stronger effect = lower value 0.99 | locus YGL253W, strain hxk2, stronger effect = lower value 0.995 | locus YGR078C, strain PAC10, stronger effect = lower value 0.991 | locus YGR135W, strain pre9, stronger effect = lower value 0.979 | locus YGR252W, strain gcn5, stronger effect = lower value 0.966 | locus YHR013C, strain ard1, stronger effect = lower value 0.987 | locus YHR027C, strain rpn1, stronger effect = lower value 0.968 | locus YHR030C, strain SLT2, stronger effect = lower value 0.978 | locus YHR079C, strain IRE1 (second series), stronger effect = lower value 0.989 | locus YHR079C, strain IRE1, stronger effect = lower value 0.984 | locus YHR094C, strain hxt1, stronger effect = lower value 1.01 | locus YHR129C, strain ARP1, stronger effect = lower value 1.02 | locus YHR142W, strain chs7, stronger effect = lower value 1 | locus YHR200W, strain rpn10, stronger effect = lower value 0.995 | locus YIL066C, strain RNR3, stronger effect = lower value 1.01 | locus YIL073C, strain SPO22, stronger effect = lower value 0.989 | locus YIL125W, strain kgd1, stronger effect = lower value 0.996 | locus YIR030C, strain dcg1, stronger effect = lower value 1 | locus YJL092W, strain hpr5, stronger effect = lower value 1.01 | locus YJL095W, strain BCK1 (second series), stronger effect = lower value 0.995 | locus YJL095W, strain BCK1, stronger effect = lower value 1.02 and 0.984 | locus YJL115W, strain asf1, stronger effect = lower value 0.974 | locus YJL129C, strain trk1, stronger effect = lower value 0.979 | locus YJL134W, strain LCB3, stronger effect = lower value 1.02 | locus YJL154C, strain vps35, stronger effect = lower value 0.98 | locus YJL164C, strain tpk1, stronger effect = lower value 0.997 | locus YJL166W, strain qcr8, stronger effect = lower value 1.03 | locus YJL168C, strain set2, stronger effect = lower value 0.999 | locus YJL187C, strain SWE1 (second series), stronger effect = lower value 0.989 | locus YJL187C, strain SWE1, stronger effect = lower value 0.999 | locus YJR043C, strain POL32, stronger effect = lower value 1.02 | locus YJR066W, strain TOR1, stronger effect = lower value 0.932 | locus YKL009W, strain mrt4, stronger effect = lower value 1 | locus YKL068W, stronger effect = lower value 1.01 | locus YKL160W, strain elf1, stronger effect = lower value 1 | locus YKL190W, strain CNB1, stronger effect = lower value 1.01 | locus YKR001C, strain vps1, stronger effect = lower value 1 | locus YKR026C, strain gcn3, stronger effect = lower value 0.995 | locus YKR091W, strain srl3, stronger effect = lower value 0.989 | locus YLL001W, strain dnm1, stronger effect = lower value 0.988 | locus YLL026W, stronger effect = lower value 0.997 | locus YLL041C, strain sdh2, stronger effect = lower value 0.987 | locus YLR027C, strain aat2, stronger effect = lower value 1.01 | locus YLR039C, strain RIC1, stronger effect = lower value 0.981 | locus YLR058C, strain SHM2, stronger effect = lower value 1.01 | locus YLR102C, strain apc9, stronger effect = lower value 0.999 | locus YLR113W, strain HOG1, stronger effect = lower value 1.03 | locus YLR221C, strain rsa3, stronger effect = lower value 0.995 | locus YLR258W, strain gsy2, stronger effect = lower value 0.998 | locus YLR262C, strain YPT6 (second series), stronger effect = lower value 0.969 | locus YLR262C, strain YPT6, stronger effect = lower value 0.974 | locus YLR268W, strain sec22, stronger effect = lower value 1 | locus YLR320W, strain mms22, stronger effect = lower value 1.02 | locus YLR330W, strain CHS5, stronger effect = lower value 1.01 | locus YLR342W, strain FKS1, stronger effect = lower value 1 | locus YLR357W, strain rsc2, stronger effect = lower value 0.997 | locus YLR370C, strain arc18, stronger effect = lower value 0.995 | locus YLR371W, strain rom2, stronger effect = lower value 1 | locus YLR384C, strain iki3, stronger effect = lower value 1.01 | locus YLR418C, strain cdc73, stronger effect = lower value 0.996 | locus YML016C, strain PPZ1, stronger effect = lower value 1.01 | locus YML032C, strain rad52, stronger effect = lower value 1 | locus YML120C, strain ndi1, stronger effect = lower value 0.995 | locus YML124C, strain tub3, stronger effect = lower value 1 | locus YMR058W, strain fet3, stronger effect = lower value 0.985 | locus YMR078C, strain ctf18, stronger effect = lower value 0.989 | locus YMR125W, strain sto1, stronger effect = lower value 0.983 | locus YMR129W, stronger effect = lower value 0.994 | locus YMR205C, strain PFK2, stronger effect = lower value 0.988 | locus YMR223W, strain ubp8, stronger effect = lower value 0.996 | locus YMR231W, strain pep5, stronger effect = lower value 0.981 | locus YMR307W, strain GAS1, stronger effect = lower value 0.895 | locus YNL067W, strain RPL9B, stronger effect = lower value 1.01 | locus YNL071W, strain lat1, stronger effect = lower value 0.992 | locus YNL128W, strain TEP1, stronger effect = lower value 1.02 | locus YNL153C, strain GIM3, stronger effect = lower value 1.02 | locus YNL183C, strain NPR1, stronger effect = lower value 0.93 | locus YNL209W, strain ssb2, stronger effect = lower value 0.995 | locus YNL233W, strain BNI4, stronger effect = lower value 0.974 | locus YNL248C, strain rpa49, stronger effect = lower value 0.971 | locus YNL250W, strain rad50, stronger effect = lower value 0.98 | locus YNL271C, strain bni1, stronger effect = lower value 1 | locus YNL298W, strain CLA4, stronger effect = lower value 1.01 | locus YNL307C, strain MCK1, stronger effect = lower value 0.986 | locus YNL322C, strain KRE1 (second series), stronger effect = lower value 0.999 | locus YNR049C, strain mso1, stronger effect = lower value 0.991 | locus YNR052C, strain pop2, stronger effect = lower value 0.996 | locus YOL012C, strain htz1 1 | locus YOL147C, strain pex11, stronger effect = lower value 0.999 | locus YOR001W, strain rrp6, stronger effect = lower value 0.979 | locus YOR061W, strain CKA2, stronger effect = lower value 0.997 | locus YOR069W, strain VPS5, stronger effect = lower value 0.991 | locus YOR070C, strain gyp1, stronger effect = lower value 0.986 | locus YOR080W, strain dia2, stronger effect = lower value 0.997 | locus YOR083W, strain WHI5, stronger effect = lower value 1 | locus YOR106W, strain vam3, stronger effect = lower value 0.983 | locus YOR136W, strain idh2, stronger effect = lower value 0.996 | locus YOR144C, strain elg1, stronger effect = lower value 1 | locus YOR184W, strain ser1, stronger effect = lower value 1 | locus YOR231W, strain MKK1, stronger effect = lower value 0.987 | locus YOR265W, strain rbl2, stronger effect = lower value 0.989 | locus YOR270C, strain vph1, stronger effect = lower value 0.858 | locus YOR290C, strain snf2, stronger effect = lower value 0.994 | locus YOR316C, strain cot1, stronger effect = lower value 0.999 | locus YPL051W, strain arl3, stronger effect = lower value 1 | locus YPL055C, strain LGE1, stronger effect = lower value 1.02 | locus YPL078C, strain atp4, stronger effect = lower value 1.01 | locus YPL106C, strain sse1, stronger effect = lower value 1.05 | locus YPL240C, strain hsp82, stronger effect = lower value 0.994 | locus YPL256C, strain CLN2, stronger effect = lower value 0.989 | locus YPR119W, strain clb2, stronger effect = lower value 1.01 | locus YPR141C, strain kar3, stronger effect = lower value 0.996 | locus YPR163C, strain tif3, stronger effect = lower value 1 | locus YPR167C, strain met16, stronger effect = lower value 1 | strain wtn01, stronger effect = lower value 1
